HPGD inh = blocks human HPGD enzyme activity; P15428; purified HPGD, NADH fluorescence kinetic, PGE2 substrate; Potency, µM, for the others: at the highest dose activity change, negative = inhibition, usual class: inhibitors; 4.3% of 150,000 active; active means well fitted inhibition curve with a large enough effect, not every such curve was filed as active; inconclusive means small, poorly fitted or top-dose-only effect, or another doubt; inactive means no such curve, though single readings can be large or run the other way
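20 nM HPGD preincubated 15 min at room temperature with compound in 50 mM Tris-HCl pH 8, 0.01% Tween 20. Started with 1 mM NAD+ and 30 uM prostaglandin E2; NADH fluorescence (360/450 nm) read 5 times over 30-s intervals, last minus first.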
Tau fluor counter = counter-screen for tau fibril formation inhibitors | Potency, µM (titrated, usually from 57.7 µM), inactives show at the highest dose activity change, negative = decrease | tau K18 P301L Alexa594 fluorescence, heparin fibrillization | 0.93% of 280,000 active; further: nearly all actives have a fitted effect of over 55% in size
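Human K18 P301L tau (15 uM unlabeled plus 0.24 uM Alexa 594-labeled, final) in 100 mM sodium acetate pH 7 was mixed with compound and 20 uM heparin and incubated 6 hr at 37 C.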
ALDH1A1 inh = ALDH1A1 (human) enzyme inhibition; Purified ALDH1A1, NADH fluorescence, propionaldehyde substrate; Potency, µM (doses to about 75.3 µM), for the others: at the top dose activity, negative = inhibition, most hits filed as inhibitors; 7.3% of 220,000 active; active means well fitted inhibition curve with a large enough effect, not every such curve was filed as active; inconclusive means small, poorly fitted or top-dose-only effect, or another doubt; inactive means no such curve, though single readings can be large or run the other way;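 further: plate controls were no enzyme wells and a reference inhibitor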
Target sequence (P00352 whole entry, looked up): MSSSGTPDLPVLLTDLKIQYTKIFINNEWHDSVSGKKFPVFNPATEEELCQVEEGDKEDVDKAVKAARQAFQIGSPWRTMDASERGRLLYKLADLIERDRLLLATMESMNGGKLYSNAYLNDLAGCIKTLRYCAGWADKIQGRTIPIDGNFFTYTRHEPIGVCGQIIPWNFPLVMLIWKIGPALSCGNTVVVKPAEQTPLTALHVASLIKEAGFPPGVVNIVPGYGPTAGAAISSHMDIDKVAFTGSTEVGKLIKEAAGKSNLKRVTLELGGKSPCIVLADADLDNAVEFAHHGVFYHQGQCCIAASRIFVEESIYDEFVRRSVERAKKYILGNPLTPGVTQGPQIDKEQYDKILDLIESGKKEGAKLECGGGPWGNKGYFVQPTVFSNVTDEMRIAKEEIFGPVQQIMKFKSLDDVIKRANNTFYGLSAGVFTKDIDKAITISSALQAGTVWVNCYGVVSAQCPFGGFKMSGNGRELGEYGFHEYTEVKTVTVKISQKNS
Tau fibril ThT = inhibitors of human tau fibril formation, thioflavin T binding. 2.1% of 270,000 active. P10636. Potency, µM (doses to about 57.4 µM), for the others: at the highest dose activity, negative = inhibition, actives largely listed as inhibitors. AID 1460. recombinant tau K18 P301L (four-repeat tau fragment), heparin-induced fibrillization, ThT fluorescence; further: nearly all actives have a fitted effect of over 55% in size
Target sequence (P10636 561-689 P618L limits assumed): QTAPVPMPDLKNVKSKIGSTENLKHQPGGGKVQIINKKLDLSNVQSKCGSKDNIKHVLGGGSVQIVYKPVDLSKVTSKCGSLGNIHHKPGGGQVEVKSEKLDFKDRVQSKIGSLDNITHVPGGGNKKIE
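Recombinant human tau K18 fragment […] carrying P301L, 15 uM unlabeled plus 0.24 uM Alexa 594-labeled, was fibrillized with 20 uM heparin in 100 mM sodium acetate pH 7 for 6 hr at 37 C; 30 uM ThT fluorescence read after 1 hr.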
NPSR antagonist = neuropeptide S receptor (human) antagonism, cAMP | Q6W5P4 | CHO-NPSR cells, cAMP TR-FRET, antagonist mode | Potency, µM (titrated, usually from 38.3 µM), for inactives: at the highest dose activity change, negative = inhibition, most hits filed as inhibitors | 1% of 220,000 active; further: nearly all actives have a fitted effect of over 50% in size
Tau fibril FP = tau fibrillization inhibition (FP). P10636. K18 P301L tau heparin fibrillization, Alexa594 FP, 6 h. Potency, µM (series often up to 57.7 µM), for the others: at the top dose activity, negative = inhibition, hits mostly inhibitors. 0.39% of 280,000 active. AID 1468; further: nearly all actives have a fitted effect of over 55% in size
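Recombinant K18 P301L […], labeled with Alexa 594 at 0.24 uM over 15 uM unlabeled; heparin inducer 20 uM final; 37 C, 6 hr; FP endpoint.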
* hit, by the source's call; ? = inconclusive; nt = no result given; [ ] = another dose, or the depositor's remark. This is a sample that favours compounds with a hit; in the whole collection about 9.5% have one here. Unless noted, the call rests on the fitted dose curve; in most records, active means well fitted curve in the direction sought with a large enough effect; inconclusive means small, poorly fitted or top-dose-only effect, or another doubt; inactive means no such curve, though single readings can be large; an effect the other way counts as inactive or inconclusive. Unless noted, on the % scale 0 is the no-effect control and ±100 the full control effect; potency means the concentration at half of the fitted maximal effect.

SMILES	HPGD inh	Tau fluor counter	ALDH1A1 inh	Tau fibril ThT	NPSR antagonist	Tau fibril FP
Cc1ccc(CNC(=O)CCCn2c(=O)c3ccccc3n(Cc3ccccc3Cl)c2=O)cc1	nt	0%	nt	2%	nt	8%
CC1CN(CCc2ccccc2)c2nc3c(c(=O)[nH]c(=O)n3C)n2C1 (stereo not given)	-6%	-7%	-14%	-2%	2%[46.1 µM]	-9%
Cc1ccc(NC(=O)Nc2cc(Cl)ccc2C2COC(=O)C2=N)cc1 (stereo not given)	nt	16%	7.5µM*	12%	-2%	8%
Cc1ncc(CN2CCC(CO)(Cc3ccccc3)CC2)s1	nt	-5%	4%	-9%	-13%	1%
COC1CCCCC1Nc1ccc(C)c(C)c1 (stereo not given)	-5%	-10%	10µM*	-7%	18%[46.1 µM]	-2%
CCNc1ccc(S(=O)(=O)N(C)C)cc1NCC(=O)Nc1ccccc1Cl	nt	-21%	8.9µM*	5%	-28%	13%
Cc1ccc(NC(CC(=O)c2ccccc2)C(=O)O)cc1Cl (stereo not given)	nt	-14%	nt	?	?	?
CCC1CSC(Nc2ccc(C(=O)/C=C/c3ccc(Br)cc3)cc2)=N1 (stereo not given)	?	4%	2%	6%	-59%	-4%
CC(=O)c1ccc(NC(=O)c2nc(-c3ccccc3)n(-c3ccccc3)n2)cc1	nt	-12%	nt	-8%	nt	3%
CCn1c(SCC(=O)c2ccc(Br)cc2)nnc1C(C)NC(=O)Cc1ccc(OC)cc1 (stereo not given)	-10%	-2%	8%	-17%	-2%[46.1 µM]	-7%
COc1ccc(N=C2C(=O)N3c4c(cccc42)C(C)=CC3(C)C)cc1	-19%	-22%	2µM*	?	-47%	-14%
COc1ccc(CCCC(=O)NC2CCCCC2)cc1	?	3%	7%	-6%	-11%[46.1 µM]	-4%
CCCCCC(=O)N1CCN(CCN=CC2=C(O)CC(c3ccc(OC)c(OC)c3)CC2=O)CC1 (stereo not given)	-3%	-6%	22µM*	?	-15%[46.1 µM]	5%
O=C(/C=C1\NCC2c3ccccc3CCN2C1=O)c1ccccc1 (stereo not given)	-19%	-18%	20µM*	-15%	-11%[46.1 µM]	-3%
COc1ccccc1NC(=O)CSc1oc(-c2ccc(F)cc2)nc1S(=O)(=O)c1ccc(Br)cc1	nt	-25%	nt	1%	nt	-14%
C=CC[C@@](C(C)=O)(C(=O)OC)C(NC(=O)OC(C)(C)C)c1ccccc1 (stereo not given in full)	-4%	-22%	-1%	?	nt	10%
Clc1ccc(-c2nc3ccccn3c2Nc2ccc3c(c2)OCCO3)s1	nt	6.3µM*[quencher]	nt	?	nt	11%
C/C(=N\NC(=O)COc1ccccc1-c1ccccc1)c1ccccn1	nt	-3%	2.5µM*	-16%	7.9µM*	-3%
Cc1cc(C2=CC(C)(c3cc(C)oc3C)Nc3nc(C(F)(F)F)nn32)c(C)o1 (stereo not given)	?	-11%	?	28µM*	-14%[46.1 µM]	?
C=CCn1c(SCc2c(C(=O)OC)sc(N)c2C(=O)OC)nnc1-c1ccc(Br)cc1	?	-1%	25µM*	-5%	?	-1%
Cn1c(CSCc2ccc(Cl)cc2)n[nH]c1=S	nt	-4%	-6%	-5%	-9%	-9%
O=C(Nc1cccc(S(=O)(=O)N2CCCCC2)c1)c1ccc2ncsc2c1	nt	20µM*[quencher]	nt	nt	-42%	?
COc1ccc(Nc2nc(N)c([N+](=O)[O-])c(NCc3ccccc3)n2)cc1	nt	14µM*[quencher]	nt	?	?	-4%
CN(C)S(=O)(=O)c1cccc(NC(=S)N/N=C/c2cc(Br)ccc2O)c1	nt	7.9µM*[quencher]	nt	?	-42%	?
FC(F)(F)c1cc(NC(=S)NC23CC4CC(CC(C4)C2)C3)cc(C(F)(F)F)c1	-3%	-17%	0%	4%	nt	-9%
SMILES	HPGD inh	Tau fluor counter	ALDH1A1 inh	Tau fibril ThT	NPSR antagonist	Tau fibril FP
c1ccc(CN2CCOCC2)cc1	-5%	-4%	6%	-7%	-11%[46.1 µM]	11%
FC(F)(F)c1cccc(N2Cc3ccccc3C2)c1	-16%	-13%	?	-16%	-13%[46.1 µM]	-8%
COc1ccc(C(=O)n2cc(C(=O)c3cc(C)ccc3O)cn2)cc1	-12%	2%	0.4µM*	?	16%	-3%
O=C(O)c1ccccc1NS(=O)(=O)c1ccc(Cl)c(Cl)c1	-2%	nt	3%	nt	nt	nt
O=C(O)CC(SCC(=O)Nc1ccc(S(=O)(=O)N2CCCC2)cc1)C(=O)O (stereo not given)	nt	-1%	8.9µM*	-7%	-6%	-8%
COc1cccc(C(=O)Nc2cc(C)ccc2NC(=O)COc2ccccc2)c1	nt	-12%	14µM*	-20%	-14%[46.1 µM]	-8%
CCC(=O)NC1CCc2cccc(OC)c2C1 (stereo not given)	nt	-1%	5%	-1%	nt	1%
Clc1cc(Sc2ccc(Br)cc2)nnc1-c1ccccc1	-21%	-5%	1µM*	-13%	?	0%
CCOc1ccc2nc(N=NC3=C(O)CC(C)(C)CC3=O)sc2c1	nt	-23%	?	14µM*	-28%	-8%
C(=N\Nc1ncnc2sc3c(c12)CCC3)/c1cccs1	-21%	?	8%	?	-13%[46.1 µM]	4%
O=C(N/N=C/c1ccc([N+](=O)[O-])o1)c1ccc(O)cc1	-30%	-30%	25µM*	10µM*	13µM*	4%
Cc1ccc(NC(=S)NCc2ccccc2)cc1S(=O)(=O)N1CCCCC1	nt	13µM*[quencher]	?	5%	-53%	20µM*
CC1CCCN(C(=S)Nc2ccc3nc4n(c(=O)c3c2)CCCCC4)C1 (stereo not given)	-29%	-9%	?	-5%	10%	-7%
Cc1ccc(NC2Nc3cc(C)nn3S2)c(C)c1 (stereo not given)	nt	0%	?	-1%	3%	0%
O=C(CNc1cccc2ccccc12)N/N=C/c1ccccn1	nt	?	nt	?	12%	-1%
CC(C)(C)N1CSC(=S)N(Cc2ccccc2)C1	nt	-2%	32µM*	1%	-14%	-12%
Cc1ccc(Nc2nc(-c3sc(NC(=O)c4ccc([N+](=O)[O-])cc4)nc3C)cs2)cc1	-12%	?	?	3.2µM*	-18%[46.1 µM]	4%
O=C(/C=C/c1ccccc1)N1CCCC1CO (stereo not given)	nt	-9%[11.6 µM]	-1%[13.5 µM]	-8%[11.5 µM]	nt	3%[11.6 µM]
Cc1ccc(-n2nnnc2SCC(=O)NC2CCCc3ccccc32)cc1 (stereo not given)	-22%	-18%	7.9µM*	-16%	-15%	-1%
O=S(=O)(NCc1ccco1)c1cnc(Cl)c(Br)c1	-14%	-2%	22µM*	-6%	-19%	0%
CCCCCCOC1(c2ccccc2)OC(=O)c2ccccc21 (stereo not given)	-11%	-12%	6%	-11%	?	-5%

Bioassay records (PubChem BioAssay)
